In PubChem BioAssay one finds inhibition data, which are given here for 18 compounds.

A number with no mark means an inactive call. The source made the active and inactive calls.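 The calls were made as follows: active = inhibition of the reporter signal at or above 50%; inactive = inhibition below 50%.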

This experiment in a line: inhibitors of poly I:C-induced TLR3 signaling, primary screen, cell-based, poly I:C stimulus, luciferase, 10K MLSCN set (AID 602277). The following applies: HEK293-TLR3 RL24 IRF3 luciferase reporter, at 10 µM, stronger effect = higher value.
Regarding `COc1ccc(C2SCC(=O)Nc3c2c(=O)[nH]n3C2CCCCCC2)cc1OC` (stereo not drawn), the inhibition was 23.3%.

With `Cc1cnn(C2CCN(C)CC2)c1N`, the inhibition was 14.8%.

`O=C1CC(N2CCC(n3c(=O)[nH]c4ccccc43)CC2)C(=O)N1c1ccc(F)cc1` (stereo not drawn): the inhibition was 18.8%.

As to `CCNc1ccc(P(=S)(N(C)C)N(C)C)cc1`, the inhibition is 26.1%.

`c1ccc(C2NCc3ccccc3-n3cccc32)cc1` (stereo not drawn): the inhibition was 15.8%.

With `CC(=O)Nc1ccc(OC(=O)c2ccccc2N)cc1`, the inhibition is 27.2%.

On to `CCOCC(=O)NC1CCSC1=O` (stereo not drawn), for which the inhibition is 23.1%.

Turning to `CN1CCN(c2nc3ccccc3c(=O)n2-c2ccccc2)CC1`, the inhibition was 50.1% (active).

`O=c1[nH]c(=O)n(CCc2ccc(F)cc2)c(O)c1C=NCCCn1ccnc1`: the inhibition was 24%.

Consider `CCOc1c(P(=S)(N(C)C)N(C)C)c(C)nn1-c1ccccc1`, for which the inhibition is 16.7%.

With `O=C(CN1C2CCC1CC(O)(c1cccnc1)C2)Nc1ccc2c(c1)OCO2` (stereo not drawn), the inhibition was 22.4%.

`CCN1CCN(C(=O)COc2cc(=O)n(CC)c3ccccc23)CC1`: the inhibition was 36.3%.

For the compound `O=C(O)C1(c2ccc(Cl)cc2)CCC1`, the inhibition was 21.3%.

For the compound `Cc1cccc(C2=NCC(=O)N(CC(=O)NCc3ccco3)c3sc4c(c32)CCCC4)c1`, the inhibition is 49.8%.

Regarding `CP(C)(=O)CCC(=O)O`, the inhibition was 10.1%.

On to `CN(C)CCc1nc2ccccc2c(=O)n1-c1ccccc1`, for which the inhibition is -35%.

Regarding `CCC(=NCC1CCCO1)c1c(O)n(Cc2ccccc2)c(=O)[nH]c1=O` (stereo not drawn), the inhibition is 19.3%.

`CCCCCCOc1ccc(CN2CCN(C)CC2)cc1`: the inhibition was 8.4%.
